Test results as given in ChEMBL document CHEMBL2218924, “A broad activity screen in support of a chemogenomic map for kinase signalling research and drug discovery” (Biochem J, 2013).

Tests used:
[1] = molecular target: T1, Aurora kinase C (Homo sapiens) (UniProt Q9UQB9); conditions: at 1 µM
T1 sequence (whole entry): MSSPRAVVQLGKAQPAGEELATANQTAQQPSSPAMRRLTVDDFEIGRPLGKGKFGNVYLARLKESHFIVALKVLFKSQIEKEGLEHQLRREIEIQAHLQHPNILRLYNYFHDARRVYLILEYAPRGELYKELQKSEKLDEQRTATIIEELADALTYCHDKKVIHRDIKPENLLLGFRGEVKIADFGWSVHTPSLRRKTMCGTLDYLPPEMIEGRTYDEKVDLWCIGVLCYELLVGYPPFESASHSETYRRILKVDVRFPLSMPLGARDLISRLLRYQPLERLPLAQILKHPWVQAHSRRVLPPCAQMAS

[2] = molecular target: T1, Aurora kinase C (Homo sapiens); conditions: at 10 µM
[3] = molecular target: Tyrosine-protein kinase receptor UFO (Homo sapiens) (UniProt P30530); conditions: at 1 µM
Tyrosine-protein kinase receptor UFO (Homo sapiens), sequence (P30530 whole entry): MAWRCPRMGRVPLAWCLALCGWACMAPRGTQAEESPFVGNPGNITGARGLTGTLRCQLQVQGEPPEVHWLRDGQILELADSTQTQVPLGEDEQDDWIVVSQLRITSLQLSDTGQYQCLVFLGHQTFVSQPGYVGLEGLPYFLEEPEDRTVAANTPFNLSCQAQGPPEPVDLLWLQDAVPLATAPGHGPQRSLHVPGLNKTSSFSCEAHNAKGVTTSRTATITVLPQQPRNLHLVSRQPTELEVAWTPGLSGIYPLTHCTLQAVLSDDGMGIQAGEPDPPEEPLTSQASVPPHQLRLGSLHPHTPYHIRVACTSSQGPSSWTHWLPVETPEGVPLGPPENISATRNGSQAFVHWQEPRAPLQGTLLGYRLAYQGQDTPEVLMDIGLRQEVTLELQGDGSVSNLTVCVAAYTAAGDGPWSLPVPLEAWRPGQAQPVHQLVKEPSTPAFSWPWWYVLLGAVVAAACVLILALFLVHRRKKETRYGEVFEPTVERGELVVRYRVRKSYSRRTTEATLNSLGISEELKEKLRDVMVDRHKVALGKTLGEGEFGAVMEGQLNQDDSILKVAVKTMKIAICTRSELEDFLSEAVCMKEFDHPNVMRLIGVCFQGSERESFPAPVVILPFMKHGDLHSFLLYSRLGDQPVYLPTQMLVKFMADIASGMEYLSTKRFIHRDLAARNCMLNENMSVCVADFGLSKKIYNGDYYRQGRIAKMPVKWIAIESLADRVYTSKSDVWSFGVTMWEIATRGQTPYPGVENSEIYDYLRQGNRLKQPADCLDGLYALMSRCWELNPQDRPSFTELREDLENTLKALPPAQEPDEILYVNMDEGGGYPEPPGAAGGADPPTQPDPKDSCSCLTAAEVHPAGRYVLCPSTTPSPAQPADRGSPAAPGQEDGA

[4] = molecular target: Tyrosine-protein kinase receptor UFO (Homo sapiens) (UniProt P30530); conditions: at 10 µM
[5] = molecular target: Protein-tyrosine kinase 6 (Homo sapiens) (UniProt Q13882); conditions: at 1 µM
Protein-tyrosine kinase 6 (Homo sapiens), sequence (Q13882 whole entry, looked up): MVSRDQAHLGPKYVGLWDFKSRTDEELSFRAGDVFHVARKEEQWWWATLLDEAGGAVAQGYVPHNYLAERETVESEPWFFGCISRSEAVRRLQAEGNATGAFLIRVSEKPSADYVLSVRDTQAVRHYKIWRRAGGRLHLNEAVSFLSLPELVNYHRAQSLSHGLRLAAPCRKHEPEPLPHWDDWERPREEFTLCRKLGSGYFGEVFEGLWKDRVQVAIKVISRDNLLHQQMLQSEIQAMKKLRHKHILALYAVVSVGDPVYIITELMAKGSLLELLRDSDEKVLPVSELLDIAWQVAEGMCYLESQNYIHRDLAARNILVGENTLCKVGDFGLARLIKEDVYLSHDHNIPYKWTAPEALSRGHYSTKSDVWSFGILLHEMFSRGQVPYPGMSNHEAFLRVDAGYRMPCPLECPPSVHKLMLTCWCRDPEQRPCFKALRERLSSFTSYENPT

[6] = molecular target: Protein-tyrosine kinase 6 (Homo sapiens) (UniProt Q13882); conditions: at 10 µM
[7] = molecular target: Tyrosine-protein kinase BTK (Homo sapiens) (UniProt Q06187); conditions: at 1 µM
Tyrosine-protein kinase BTK (Homo sapiens), sequence (Q06187 whole entry): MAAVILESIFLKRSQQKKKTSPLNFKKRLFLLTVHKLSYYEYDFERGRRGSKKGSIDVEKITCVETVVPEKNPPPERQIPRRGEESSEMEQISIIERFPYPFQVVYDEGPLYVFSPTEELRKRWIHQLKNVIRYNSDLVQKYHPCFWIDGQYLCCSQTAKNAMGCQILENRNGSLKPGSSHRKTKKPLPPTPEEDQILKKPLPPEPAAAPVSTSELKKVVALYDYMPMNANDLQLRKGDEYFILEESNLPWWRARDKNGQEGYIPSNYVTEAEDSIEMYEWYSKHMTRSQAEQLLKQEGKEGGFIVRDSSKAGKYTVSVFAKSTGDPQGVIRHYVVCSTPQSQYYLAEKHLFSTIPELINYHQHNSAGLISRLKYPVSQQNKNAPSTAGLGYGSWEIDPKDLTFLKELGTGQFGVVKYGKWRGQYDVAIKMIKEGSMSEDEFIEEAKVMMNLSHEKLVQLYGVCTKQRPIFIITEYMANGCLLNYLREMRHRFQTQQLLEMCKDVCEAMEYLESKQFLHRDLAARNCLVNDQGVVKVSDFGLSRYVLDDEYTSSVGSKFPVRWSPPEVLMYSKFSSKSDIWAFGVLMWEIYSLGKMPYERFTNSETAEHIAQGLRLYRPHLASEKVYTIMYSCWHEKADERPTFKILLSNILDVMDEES

[8] = molecular target: Tyrosine-protein kinase BTK (Homo sapiens) (UniProt Q06187); conditions: at 10 µM
[9] = molecular target: Tyrosine-protein kinase Blk (Homo sapiens) (UniProt P51451); conditions: at 1 µM
Tyrosine-protein kinase Blk (Homo sapiens), sequence (P51451 2-505 limits assumed): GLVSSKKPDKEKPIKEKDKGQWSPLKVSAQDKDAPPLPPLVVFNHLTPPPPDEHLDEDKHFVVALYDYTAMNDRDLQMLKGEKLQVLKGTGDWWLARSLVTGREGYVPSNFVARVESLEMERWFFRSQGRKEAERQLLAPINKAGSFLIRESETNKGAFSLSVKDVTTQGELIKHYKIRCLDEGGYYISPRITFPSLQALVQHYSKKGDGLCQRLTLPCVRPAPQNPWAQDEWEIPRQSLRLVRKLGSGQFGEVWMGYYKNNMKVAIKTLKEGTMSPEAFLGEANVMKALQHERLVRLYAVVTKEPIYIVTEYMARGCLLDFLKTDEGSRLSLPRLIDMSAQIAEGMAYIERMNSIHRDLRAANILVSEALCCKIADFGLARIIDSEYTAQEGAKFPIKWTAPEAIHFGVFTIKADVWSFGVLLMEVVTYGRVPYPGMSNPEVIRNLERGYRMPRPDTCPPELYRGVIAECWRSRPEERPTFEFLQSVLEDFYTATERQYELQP

[10] = molecular target: Tyrosine-protein kinase Blk (Homo sapiens) (UniProt P51451); conditions: at 10 µM

CCC(=O)Nc1ccc2ncnc(Nc3cccc(Br)c3)c2c1
residual activity [1]: 94% | residual activity [2]: 80% | residual activity [3]: 83% | residual activity [4]: 80% | residual activity [5]: 80% | residual activity [6]: 60% | residual activity [7]: 95% | residual activity [8]: 78% | residual activity [9]: 112% | residual activity [10]: 80%

c1ccc(-c2n[nH]cc2-c2ccnc3ccccc23)nc1
residual activity [1]: 100% | residual activity [2]: 66% | residual activity [3]: 65% | residual activity [4]: 80% | residual activity [5]: 93% | residual activity [6]: 37% | residual activity [7]: 102% | residual activity [8]: 100% | residual activity [9]: 102% | residual activity [10]: 59%

N#CCCc1ccc2c(c1)-c1[nH]c3ccc([N+](=O)[O-])cc3c1CC(=O)N2
residual activity [1]: 63% | residual activity [2]: 22% | residual activity [3]: 57% | residual activity [4]: 35% | residual activity [7]: 79% | residual activity [8]: 66% | residual activity [9]: 24% | residual activity [10]: 11%

CCOc1cc2ncnc(Nc3cccc(Br)c3)c2cc1OCC
residual activity [1]: 98% | residual activity [2]: 52% | residual activity [3]: 66% | residual activity [4]: 31% | residual activity [5]: 18% | residual activity [6]: 2% | residual activity [7]: 72% | residual activity [8]: 28% | residual activity [9]: 17% | residual activity [10]: 3%

c1ccc2c(-c3ccncc3)c[nH]c2c1
residual activity [1]: 66% | residual activity [2]: 46% | residual activity [3]: 81% | residual activity [4]: 75% | residual activity [5]: 95% | residual activity [6]: 75% | residual activity [7]: 99% | residual activity [10]: 107%

COc1ccc(S(=O)(=O)N(CCO)c2ccccc2CN(C)C/C=C/c2ccc(Cl)cc2)cc1
residual activity [1]: 83% | residual activity [2]: 88% | residual activity [3]: 107% | residual activity [4]: 82% | residual activity [5]: 100% | residual activity [6]: 88% | residual activity [8]: 93% | residual activity [9]: 99% | residual activity [10]: 58%

O=C1NC(=O)/C(=C\c2ccc3nccnc3c2)S1
residual activity [1]: 106% | residual activity [2]: 59% | residual activity [3]: 75% | residual activity [4]: 54% | residual activity [5]: 99% | residual activity [6]: 103% | residual activity [7]: 99% | residual activity [8]: 93% | residual activity [9]: 114% | residual activity [10]: 79%

COc1ccc(C(=O)Nc2sc3c(c2C(N)=O)CCCC3)cc1OC
residual activity [1]: 97% | residual activity [2]: 76% | residual activity [3]: 76% | residual activity [4]: 76% | residual activity [5]: 108% | residual activity [6]: 114% | residual activity [7]: 84% | residual activity [8]: 118% | residual activity [9]: 109% | residual activity [10]: 94%

Cc1cncc2cccc(S(=O)(=O)N3CCCN(C(=O)CN)C[C@H]3C)c12
residual activity [1]: 5% | residual activity [2]: 1% | residual activity [3]: 88% | residual activity [4]: 74% | residual activity [9]: 122% | residual activity [10]: 75%

O=c1c2ccccc2[nH]c(=S)n1CCN1CCC(=C(c2ccc(F)cc2)c2ccc(F)cc2)CC1
residual activity [1]: 110% | residual activity [2]: 84% | residual activity [3]: 103% | residual activity [4]: 89% | residual activity [5]: 112% | residual activity [6]: 95% | residual activity [7]: 90% | residual activity [8]: 123% | residual activity [9]: 101% | residual activity [10]: 66%

O=C1Nc2ccc(Br)cc2/C1=C\c1cc2c([nH]1)CCCC2
residual activity [1]: 82% | residual activity [2]: 69% | residual activity [3]: 72% | residual activity [4]: 62% | residual activity [5]: 107% | residual activity [6]: 107% | residual activity [8]: 109% | residual activity [9]: 82% | residual activity [10]: 38%

Nc1nc(Nc2ccc(S(N)(=O)=O)cc2)nn1C(=S)Nc1c(F)cccc1F
residual activity [1]: -2% | residual activity [2]: 0% | residual activity [3]: 3% | residual activity [4]: 2% | residual activity [5]: 49% | residual activity [6]: 8% | residual activity [7]: 79% | residual activity [8]: 27% | residual activity [9]: 7% | residual activity [10]: 0%

CCN(CC)CCCCN1c2ccccc2Oc2ccc(Cl)cc21
residual activity [1]: 108% | residual activity [2]: 92% | residual activity [3]: 88% | residual activity [4]: 83% | residual activity [5]: 118% | residual activity [6]: 108% | residual activity [7]: 78% | residual activity [8]: 109% | residual activity [9]: 110% | residual activity [10]: 88%
